One may read the inhibition as the relative decrease from the control value, in per cent.

This is an account of results in PubChem BioAssay.

The nature of test [1]: inhibitors of TNFa-induced NFkB p65 translocation, primary screen, imaging, HUVEC, MLSMR starter and 10KST1 sets (AID 438;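 active means inhibition above 20% together with a positive visual image hit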;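 further: compound added about 3h40 before a 20 min TNFalpha stimulation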;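 on inhibition: signal is the nuclear over cytoplasmic p65 intensity ratio per well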). To be noted: HUVEC TNFa-induced p65 nuclear translocation; cell count: measured here: nuclei count (cytotoxicity indicator), at 2.08 µM unless noted; inhibition: at 2 µM, stronger effect = higher value unless noted.
A short description of test [2]: reduction of polyQ htt aggregates in cells – imaging, exon1htt(103Q)mCFP cells, high-content imaging, primary screen (AID 483;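 active means visual image review flags a hit and inhibition of aggregation exceeds 20%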;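 further: compound exposure lasted 3 days before fixation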;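 on nuclei count: percent of the per-plate median nuclei count of sample wells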). To be noted: exon1htt(103Q)mCFP cell line, aggregate imaging, at 2 µM; inhibition of aggregation: stronger effect = higher value; nuclei count: measured here: cell count, toxicity.
A short description of test [3]: endothelial E-selectin expression blockers – imaging, HUVEC, immunofluorescence, MLSMR starter and 10KST1 sets, primary screen (AID 487;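 active means visually confirmed hit in the image check and inhibition above 20%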;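 on inhibition: signal is fraction of cell area covered by stained E-selectin grains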;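 on nuclei count: 100% = median nuclei count of all wells on the same plate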). To be noted: HUVEC TNFalpha-induced E-selectin immunofluorescence imaging, at 2 µM; inhibition: stronger effect = higher value; nuclei count: measured here: cell number, toxicity.
For test [4], the target named is Voltage-gated potassium channel subunit beta-2 (Rattus norvegicus) (UniProt P62483). Briefly: inhibitors of rat Kvbeta2 reductase activity – biochemical, NADPH fluorescence, primary screen (AID 622;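 active means fluorescence slope higher than the sample average by over 3 SD, cut at about -0.22 in these data, passing the limit was not always enough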;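 further: slope of raw intensity against log time taken from 70 to 1610 s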). The following applies: recombinant KvBeta, 4-cyanobenzaldehyde reduction, at 10 µM, stronger effect = higher value.
Test [5] has the same target. The test is described as follows: enhancers of rat Kvbeta2 NADPH turnover – biochemical, NADPH fluorescence, primary screen (AID 623;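 active means NADPH fluorescence slope more negative than the mean of all samples by about 3 SD, 99.7% confidence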;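 further: fluorescence intensity change per second fitted from 20 to 320 s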). To be noted: Recombinant KvBeta, NADPH fluorescence decrease slope, 10 min; at 10 µM; stronger effect = lower value.
Test [6] addresses Alpha-2C adrenergic receptor (Homo sapiens) (UniProt P18825). The test is described as follows: compounds altering alpha2C-coupled GIRK flux – cell-based, HEK293 alpha2C/GIRK1/2, thallium flux, primary screen (AID 624;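 active means fluorescence slope after compound addition differing from the mean of all screened samples at 99.7% confidence, in either direction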;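 further: slope of fluorescence ratio to pre-addition baseline per second over 15 to 24 s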). The following applies: thallium flux BTC fluorescence, at 10 µM, actives lie on both sides.
Test [7] can be described thus: blockers of RIG-like receptor reporter activation – cell-based, Sendai virus stimulus, luciferase, 10K MLSCN set, TLR/RLR signaling modifier project, primary screen (AID 602276).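 Further: firefly luciferase from ISG56 promoter only with Renilla not read in this screen; 0% = Sendai virus plus DMSO and 100% = medium plus DMSO without virus.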 To be noted: HEK293 RL24 IRF3 luciferase reporter, at 10 µM, stronger effect = higher value. In general terms: A reporter such as luciferase makes a cellular process visible.
Test [8] can be described thus: TLR3 IRF3 reporter activation blockers – cell-based, poly I:C stimulus, luciferase, 10K MLSCN set, primary screen (AID 602277;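 active means inhibition of the reporter signal at or above 50%; inactive means inhibition below 50%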). The following applies: HEK293-TLR3 RL24 IRF3 luciferase reporter, at 10 µM, stronger effect = higher value.

Calls of active or inactive are those of the source.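 How the source made its calls, unless noted: active means inhibition at or above 50% at 10 µM; inactive means inhibition below 50%.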

Alpha-2C adrenergic receptor (Homo sapiens), sequence (P18825 whole entry, looked up): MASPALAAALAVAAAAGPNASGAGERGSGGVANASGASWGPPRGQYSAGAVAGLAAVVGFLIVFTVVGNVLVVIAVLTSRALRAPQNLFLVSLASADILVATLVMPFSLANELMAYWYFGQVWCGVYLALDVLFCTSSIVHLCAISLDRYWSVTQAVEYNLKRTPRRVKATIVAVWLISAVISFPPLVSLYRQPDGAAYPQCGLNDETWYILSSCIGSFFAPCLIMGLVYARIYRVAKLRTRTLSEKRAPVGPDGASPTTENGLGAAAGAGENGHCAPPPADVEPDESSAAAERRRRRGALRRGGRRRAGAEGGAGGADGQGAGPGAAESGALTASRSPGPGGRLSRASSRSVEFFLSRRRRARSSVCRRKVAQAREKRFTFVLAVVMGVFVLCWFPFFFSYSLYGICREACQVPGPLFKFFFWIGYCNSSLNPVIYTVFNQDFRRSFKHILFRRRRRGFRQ
Voltage-gated potassium channel subunit beta-2 (Rattus norvegicus), sequence (P62483 whole entry, looked up): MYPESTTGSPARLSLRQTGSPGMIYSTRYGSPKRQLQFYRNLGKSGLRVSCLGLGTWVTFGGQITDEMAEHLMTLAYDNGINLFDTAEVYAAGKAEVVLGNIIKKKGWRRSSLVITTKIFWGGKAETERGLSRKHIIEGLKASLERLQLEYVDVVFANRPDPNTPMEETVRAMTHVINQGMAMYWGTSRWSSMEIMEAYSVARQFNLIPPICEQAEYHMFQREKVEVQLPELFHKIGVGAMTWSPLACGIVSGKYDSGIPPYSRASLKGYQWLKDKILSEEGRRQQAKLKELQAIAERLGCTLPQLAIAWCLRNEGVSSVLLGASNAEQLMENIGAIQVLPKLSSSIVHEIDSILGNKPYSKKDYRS

Regarding `CCN(CC)CCN=Cc1c(O)n(CCC2=CCCCC2)c(=O)[nH]c1=O`, the cell count in test [1] was 677. The inhibition was -6% (inactive) in test [1], 5.2% (inactive) in test [3], -53.3% (inactive) in test [7] and -117% (inactive) in test [8]. Further, the inhibition of aggregation in test [2] is -1.5% (inactive). Also, the nuclei count in test [2] was 94.9%; in test [3], 104%. For the same compound, the fluorescence slope in test [4] was -0.618 (inactive). The NADPH fluorescence slope in test [5] is -1.2e-05 (inactive). The slope in test [6] was 0.00557 (inactive).
As to `O=C1CC(N2CCC(n3c(=O)[nH]c4ccccc43)CC2)C(=O)N1c1ccc(F)cc1` (stereo not drawn), the cell count in test [1] came out at 366. Besides, the inhibition is 3.6% (inactive) in test [1], -52.5% (inactive) in test [3], 6.41% (inactive) in test [7] and 18.8% (inactive) in test [8]. Besides, the inhibition of aggregation in test [2] is 6.3% (inactive). Further, the nuclei count is 90.7% in test [2] and 93.7% in test [3]. The fluorescence slope in test [4] is -0.315 (inactive). The NADPH fluorescence slope in test [5] was 1.5e-05 (inactive). Besides, the slope in test [6] is 0.0029 (inactive).
`CC(=O)Nc1ccc(OC(=O)c2ccccc2N)cc1`: in test [1], the cell count was found to be 292. For the same compound, the inhibition in test [1] was -3.4% (inactive); in test [3], -96.3% (inactive); in test [7] it was 3.45% (inactive); in test [8] it was 27.2% (inactive). In test [2], the inhibition of aggregation is -8.5% (inactive). Further, the values for the nuclei count in test [2] and in test [3] were 76.3% and 111%, respectively. Moreover, in test [4], the fluorescence slope was -0.447 (inactive). Further, in test [5], the NADPH fluorescence slope is -1.3e-05 (inactive). The slope in test [6] was 0.00336 (inactive).
Regarding `C=CCn1c(O)c(C(C)=NCCCO)c(=O)[nH]c1=O`, in test [1], the cell count stood at 631. Also, the inhibition in test [1] is 5.7% (inactive); in test [3] it was -110% (inactive); in test [7] it was -1.46% (inactive); in test [8] it was 16.8% (inactive). In test [2], the inhibition of aggregation was -3.2% (inactive). Also, the nuclei count in test [2] worked out at 108%; in test [3], 156%. Further, the fluorescence slope in test [4] was -0.467 (inactive). Further, the NADPH fluorescence slope in test [5] is -4.7e-05 (inactive). The slope in test [6] was 0.00383 (inactive).
Consider `Cc1cccc(N2CCc3c2nc2ccccc2c3N)c1`, for which the cell count in test [1] was 731. The inhibition in test [1] is -6.5% (inactive); in test [3], -54.5% (inactive); in test [7], 15.5% (inactive); in test [8], 31.6% (inactive). Besides, the inhibition of aggregation in test [2] was -7.8% (inactive). Further, the values for the nuclei count in test [2] and in test [3] were 98% and 112%, respectively. Also, the fluorescence slope in test [4] was -0.113 (active). Also, the NADPH fluorescence slope in test [5] was -9.7e-06 (inactive). In addition, in test [6], the slope was 0.00452 (inactive).
The compound `CN1CCN(c2nc3ccccc3c(=O)n2-c2ccccc2)CC1` had a cell count in test [1] of 568. Besides, the inhibition in test [1] is -2.3% (inactive); in test [3], -3.5% (inactive); in test [7] it was 845% [above what the read-out allows, likely interference] (active); in test [8], 50.1% (active). Moreover, the inhibition of aggregation in test [2] is -4.9% (inactive). For the same compound, the nuclei count in test [2] came to 70.3%; in test [3], 102%. Moreover, the fluorescence slope in test [4] is -0.57 (inactive). Besides, in test [5], the NADPH fluorescence slope was -2.8e-05 (inactive). Moreover, the slope in test [6] was 0.00748 (inactive).
On to `CC(C)(C)P(=O)(c1ccncc1)N1CCCC1` (stereo not drawn), for which, in test [1], the cell count is 520. In addition, the inhibition is -2.4% (inactive) in test [1], -21% (inactive) in test [3], 14.9% (inactive) in test [7] and 22.7% (inactive) in test [8]. Also, in test [2], the inhibition of aggregation was -2.3% (inactive). Also, the nuclei count in test [2] worked out at 113%; in test [3], 115%. The fluorescence slope in test [4] was -0.275 (inactive). Moreover, in test [5], the NADPH fluorescence slope was -4.3e-05 (inactive). Further, in test [6], the slope was 0.00562 (inactive).
`O=C(c1cccs1)C1CN2CCC1CC2` (stereo not drawn) came in with a cell count in test [1] of 582. The inhibition in test [1] was -15.9% (inactive); in test [3], 7.9% (inactive); in test [7], -7.76% (inactive); in test [8], 20.7% (inactive). For the same compound, the inhibition of aggregation in test [2] is 1.5% (inactive). Also, the values for the nuclei count in test [2] and in test [3] were 75.5% and 110%, respectively. Further, the fluorescence slope in test [4] was -0.485 (inactive). For the same compound, in test [5], the NADPH fluorescence slope is 3e-05 (inactive). Besides, the slope in test [6] was 0.00316 (inactive).
On to `COc1ccc(CCn2c(O)c(C=NCCCN(C)C)c(=O)[nH]c2=O)cc1OC`, for which, in test [1], the cell count was determined as 338. Further, the inhibition in test [1] was -1.6% (inactive); in test [3], -38.1% (inactive); in test [7], 11.5% (inactive); in test [8], 8.09% (inactive). Further, the inhibition of aggregation in test [2] was 12.1% (inactive). Also, the nuclei count in test [2] stood at 110%; in test [3], 108%. In addition, the fluorescence slope in test [4] was -0.446 (inactive). Also, the NADPH fluorescence slope in test [5] is -2.8e-05 (inactive). Also, in test [6], the slope was 0.00426 (inactive).
As for `Cc1nn(Cc2ccccc2Cl)c(Cl)c1C(=O)OCC(=O)NCc1ccco1`, the cell count in test [1] amounted to 459. The inhibition was -14% (inactive) in test [1], -20.7% (inactive) in test [3], 5.25% (inactive) in test [7] and -0.539% (inactive) in test [8]. Besides, the inhibition of aggregation in test [2] was 3.2% (inactive). Besides, the nuclei count in test [2] stood at 105%; in test [3] it was 112%. Also, the fluorescence slope in test [4] was -0.605 (inactive). Moreover, the NADPH fluorescence slope in test [5] was -1.7e-05 (inactive). In addition, the slope in test [6] is 0.00264 (inactive).
On to `Cc1ccnc(-n2c(-c3ccco3)nc3ccccc3c2=O)c1`, for which, in test [1], the cell count was determined as 445. For the same compound, the inhibition in test [1] was 10.2% (inactive); in test [3], -4.3% (inactive); in test [7] it was 6.03% (inactive); in test [8], -0.166% (inactive). In addition, the inhibition of aggregation in test [2] was -19.2% (inactive). Also, the nuclei count in test [2] was 115%; in test [3], 106%. Besides, the fluorescence slope in test [4] was -0.508 (inactive). The NADPH fluorescence slope in test [5] is -3.8e-05 (inactive). The slope in test [6] was 0.0068 (inactive).
Take `CC(=O)C1C(=O)NC23CCCCC2C1c1ccccc1O3` (stereo not drawn): in test [1], the cell count is 622. For the same compound, the inhibition was 3.3% (inactive) in test [1], 25.3% (inactive) in test [3], 4.02% (inactive) in test [7] and 14.8% (inactive) in test [8]. In test [2], the inhibition of aggregation was 2.2% (inactive). In addition, the nuclei count in test [2] was found to be 109%; in test [3], 99.5%. Also, the fluorescence slope in test [4] was -0.357 (inactive). Moreover, in test [5], the NADPH fluorescence slope is 4e-05 (inactive). The slope in test [6] is 0.0063 (inactive).
`CC(C)OCCCNC(=O)c1c(N)n(Cc2cccs2)c2nc3ccccc3nc12` had a cell count in test [1] of 434. The inhibition in test [1] was -9.3% (inactive); in test [3] it was 4.6% (inactive); in test [7], 14.8% (inactive); in test [8], 37.4% (inactive). For the same compound, in test [2], the inhibition of aggregation is 17.9% (inactive). Moreover, the nuclei count in test [2] was found to be 90.9%; in test [3], 134%. Further, in test [4], the fluorescence slope is -0.212 (inactive). For the same compound, the NADPH fluorescence slope in test [5] was 1.8e-05 (inactive). Moreover, the slope in test [6] was 0.00386 (inactive).
